Screening results: PubChem, National Center for Advancing Translational Sciences (NCATS)
TDP43 rescue: inhibitors of TDP-43 toxicity in yeast; TDP-43 expressing yeast growth rescue, BacTiter-Glo, 24 h; Potency, µM (top dose mostly 46.1 µM), usual class: activators; 1.8% of 410,000 active; note: nearly all actives have a fitted effect of over 50% in size
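Readout is BacTiter-Glo luminescence of cell growth, so inhibitors register as activators. TDP-43-expressing yeast at OD600=0.02 in galactose medium, after raffinose pregrowth to mid-log, were incubated with compound for 24 hr at 30 deg C.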
Mito fusion act: blocks mitochondrial division or promotes mitochondrial fusion; S. cerevisiae fusion-defective mutant growth rescue, CellTiterGlo 48 h; Potency, µM (titrated, usually from 46.1 µM), hits mostly activators; 0.23% of 320,000 active; AID 485298; note: nearly all actives have a fitted effect of over 45% in size
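Growth-rescue viability read-out: after 48 h at the non-permissive 37C in glycerol/ethanol YPEG, yeast mitochondrial fusion mutants are measured by CellTiterGlo luminescence; compounds (23 nl pinned per well) restoring growth score as division inhibitors or fusion activators.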
FUS suppressor: FUS proteinopathy suppression in yeast. S. cerevisiae FUS-expressing, growth rescue, OD600, 24 h. Potency, µM (doses to about 76.6 µM), most hits filed as activators. 0.24% of 390,000 active; note: nearly all actives have a fitted effect of over 55% in size
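Yeast FUS proteinopathy model; galactose-induced FUS (2%), starting OD 0.005. Cpds in dilution series, 24hr, 30C, 99% humidity. Abs 600 nm growth. Pos ctrl CP55940 (top 92uM final); neg ctrl DMSO.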
aSyn rescue: rescues yeast growth from alpha-synuclein toxicity; Yeast expressing alpha-synuclein, growth rescue, BacTiter-Glo, 24 h; Potency, µM (titrated, usually from 46.1 µM), hits mostly activators; 0.14% of 370,000 active; note: nearly all actives have a fitted effect of over 65% in size
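Readout is rescue of growth in alpha-synuclein-expressing yeast, so inhibitors of toxicity appear as activators. Growth after 24 hr at 30 deg C in galactose medium is quantified by luminescence.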
Abeta rescue: restores growth of yeast expressing A-beta42 peptide; yeast expressing A-beta42, growth rescue, OD600, 48 h; response scale: 0% DMSO, 100% iron-clioquinol control; Potency, µM (doses to about 46.1 µM), hits mostly activators; 0.063% of 410,000 active; AID 1347071; note: nearly all actives have a fitted effect of over 55% in size
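Yeast growth medium received pinned compounds, then yeast cells expressing toxic A-beta were added; plates incubated at 30 C for 48 hr. Growth read as absorbance at 600 nm, normalized to DMSO and equimolar FeCl3 plus clioquinol controls.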
Each line names hits and unclear results; the compound was inactive in the other large screens; ! = not confirmed by another sample. Sampled rows, rich in hits. Any-hit rate of the full collection: about 2.2%. Calls come from the whole dose curve; as a rule, active = well fitted curve in the direction sought with a large enough effect; inconclusive = small, poorly fitted or top-dose-only effect, or another doubt; inactive = no such curve, though single readings can be large; an effect the other way counts as inactive or inconclusive.

CCOC(=O)c1c(-c2ccc(C)cc2)csc1NC(=O)CCN1CC(C)OC(C)C1 (stereo unspecified)	Mito fusion act 13µM (no result: FUS suppressor)
Cc1ccc(C2=Nc3ccccc3N(C(=O)c3ccccc3)C(C)C2)cc1 (stereo unspecified)	Mito fusion act 20µM (no result: FUS suppressor)
Cc1ccc(-c2cc(C(=O)NC3CCCCC3)no2)cc1	none
CCOC(=O)c1ccc(S(=O)(=O)N2CCN(c3nc(-c4cccs4)nc4ccccc34)CC2)cc1	none (no result: TDP43 rescue, Mito fusion act, FUS suppressor, Abeta rescue)
COC(=O)C1=CN(c2ccc(OC)cc2)C(N)=C(C#N)C1c1ccc(OC)cc1 (stereo unspecified)	FUS suppressor inconclusive (no result: Mito fusion act)
CCCN(CC(=O)Nc1cccc(Br)c1)CC(=O)Nc1ccc(F)c(F)c1F	TDP43 rescue 14µM, aSyn rescue inconclusive
Cc1ccc2onc(CNC(=O)NCc3ccccc3)c2c1	none (no result: Mito fusion act, aSyn rescue)
COc1ccc(CCc2c[nH]c(=O)c3cncnc23)cc1OC	none (no result: TDP43 rescue, Mito fusion act, FUS suppressor, Abeta rescue)
Cn1ccc2c(-c3ccc(C(=O)O)cc3)cc3c(c21)C1CCC3O1 (stereo unspecified)	TDP43 rescue 22µM (no result: Mito fusion act)
COc1ccc2nc(N3C(=O)CC(C(C)c4ccccc4)C3=O)sc2c1 (stereo unspecified)	TDP43 rescue 11µM (no result: FUS suppressor)
COc1cccc(C(=O)Nc2ccc(C(=O)NCC3COc4ccccc4O3)cc2)c1 (stereo unspecified)	none (no result: TDP43 rescue, Mito fusion act, aSyn rescue, Abeta rescue)
CCC(NC(=S)NCc1ccc(F)cc1)c1ccc(C(C)C)cc1 (stereo unspecified)	Abeta rescue 7.1µM
CCCCCCC(=O)OCC(=O)c1ccc2c(c1)NC(=O)CO2	TDP43 rescue 16µM
COc1ccc(/C(C)=N/NC(=S)NCCc2ccccc2)cc1	Abeta rescue 13µM
CCCN(CCC)C(=S)NC(=O)c1ccc(-c2ccccc2)cc1	TDP43 rescue 14µM
Cc1ccccc1Nc1nc2ccccc2s1	TDP43 rescue 20µM (no result: FUS suppressor)
CC(C)[C@H](NC(=O)OC(C)(C)C)c1nnc(S(=O)(=O)Cc2c(F)cccc2Cl)o1	TDP43 rescue 11µM
CCOC(=O)/C(C#N)=C1/SC(CC)C(=O)N1c1ccc(Br)cc1 (stereo unspecified)	FUS suppressor inconclusive
CCOc1ccc(-c2[nH]ncc2-c2ccc(Cl)cc2)c(O)c1	TDP43 rescue 35µM
COc1ccc(C2=NN3C(C2)c2ccccc2OC3c2cccs2)cc1 (stereo unspecified)	TDP43 rescue inconclusive
Cc1ccc(C(=O)c2cc3c(cc2[N+](=O)[O-])OCCO3)cc1	TDP43 rescue 13µM
CC1(C(=O)NS(=O)(=O)c2ccc(C#N)cc2)CCN1C(=O)C1(c2ccc(Cl)cc2)CCC1 (stereo unspecified)	none (no result: Mito fusion act)
CCCc1ccc(C(C)NC(=S)NC2CCCCC2)cc1 (stereo unspecified)	Abeta rescue 11µM
CCn1c2ccccc2c2cc(/C=N/n3cn[nH]c3=S)ccc21	TDP43 rescue 16µM
CC(=O)Nc1ccc(NC(=O)C2Cc3c(-c4ccc5c(c4)OCO5)ccnc3O2)cc1 (stereo unspecified)	none (no result: Mito fusion act)
CCn1c(/C=C/N(C(C)=O)c2ccccc2)[n+](CC)c2ccc(Cl)cc21	none (no result: FUS suppressor)
CCOc1ccc2nc(N(Cc3cccnc3)C(=O)c3ccco3)sc2c1	TDP43 rescue 20µM (no result: Mito fusion act, aSyn rescue)
COc1ccc2cc(-c3cn(C(=O)N(c4ccccc4)c4ccccc4)nn3)ccc2c1	none (no result: TDP43 rescue, Mito fusion act, aSyn rescue, Abeta rescue)
CSc1ccc(-c2cc3c(c4c2ccn4C)C2CCC3O2)cc1 (stereo unspecified)	TDP43 rescue 25µM, aSyn rescue inconclusive (no result: Mito fusion act)
O=C(Nc1cccc2ccccc12)c1ccco1	TDP43 rescue 16µM (no result: Mito fusion act)
S=c1[nH]nc(-c2n[nH]c3c2CCC3)n1N=Cc1ccc(OCc2ccccc2)cc1	none (no result: TDP43 rescue, Mito fusion act, aSyn rescue, Abeta rescue)
O=c1c(Cl)c(Cl)cnn1Cc1nnc(-c2ccccc2Br)o1	TDP43 rescue 13µM
CC(=O)Nc1ccc(-c2ccnc3c2CC(C)(C(=O)Nc2ccc(C(C)C)cc2)O3)cc1 (stereo unspecified)	TDP43 rescue 35µM, FUS suppressor inconclusive (no result: Mito fusion act)
O=C(COC(=O)c1n[nH]c(=O)c2ccccc12)Nc1cccc(S(=O)(=O)N2CCOCC2)c1	FUS suppressor 40µM (no result: Mito fusion act)
Cn1ccc2c(-c3ccc(C(C)(C)C)cc3)cc3c(c21)C1CCC3O1 (stereo unspecified)	none (no result: Mito fusion act)
COc1ccc2nc(N(Cc3cccnc3)C(=O)c3ccco3)sc2c1	TDP43 rescue inconclusive (no result: Mito fusion act, aSyn rescue)
COc1ccc(S(=O)(=O)NCc2ccc3c(c2)CCN3C(C)=O)cc1OC	none (no result: Mito fusion act, aSyn rescue)
Cc1cccn2cc(-c3cccc(S(=O)(=O)N4CC(C)OC(C)C4)c3)nc12 (stereo unspecified)	none
CC(C)(C)C(=O)Nc1ccc2c(c1)C(=O)C(=O)c1ccccc1-2	none (no result: TDP43 rescue, Mito fusion act, FUS suppressor, Abeta rescue)
ON=C1c2ccccc2-c2ccc(O)cc21	none (no result: Mito fusion act, FUS suppressor)
Cc1ccc(C)c2c1[nH]c1ccccc12	TDP43 rescue 14µM
CCn1nc(C(=O)Nc2cccc3ccccc23)c(Cl)c1Cl	TDP43 rescue 16µM
CC1CN(S(=O)(=O)c2cccc(-c3cn4ccccc4n3)c2)CC(C)O1 (stereo unspecified)	Mito fusion act 2.8µM
CC1C(=O)N(Cc2cn(Cc3ccco3)nn2)CCS(=O)(=O)N1Cc1ccc(-c2ccccc2C(F)(F)F)cc1 (stereo unspecified)	TDP43 rescue inconclusive, FUS suppressor inconclusive, aSyn rescue inconclusive (no result: Mito fusion act)
Cc1cccc(NC(=O)c2oc3ccc(S(=O)(=O)N(C)C4CCCCC4)cc3c2C)c1C	none (no result: Mito fusion act, aSyn rescue)
Cc1cccc2sc(N(Cc3cccnc3)C(=O)c3ccco3)nc12	TDP43 rescue 18µM (no result: Mito fusion act, aSyn rescue)
OCCCCC#Cc1c(-c2ccsc2)sc2ccccc12	TDP43 rescue 14µM
CCC(C(=O)Nc1cc(F)ccc1F)n1nc(C)c2c(C)n(-c3ccc(C)cc3)nc2c1=O (stereo unspecified)	TDP43 rescue inconclusive, FUS suppressor inconclusive
NC(=O)C1(N2CCCCC2)CCN(S(=O)(=O)c2cc(Cl)sc2Cl)CC1	Mito fusion act 28µM
Cc1cc(N2CCOCC2)n2ncc(-c3ccccc3Cl)c2n1	TDP43 rescue 13µM
Cc1ccccc1CSCCNC(=O)COc1ccc(Cl)cc1	TDP43 rescue 11µM
Cc1c(-c2nc(N)nc(Nc3ccccc3)n2)oc2ccccc12	TDP43 rescue inconclusive, Mito fusion act 14µM, aSyn rescue inconclusive
O=[N+]([O-])c1ccc(Oc2ccc(S(=O)(=O)Nc3ccccc3)cc2)cc1	TDP43 rescue 2.8µM, Mito fusion act inconclusive
COc1cc(Br)c(CC(=O)NO)cc1OC	none (no result: TDP43 rescue, Mito fusion act, FUS suppressor, Abeta rescue)
Cc1ccc(Sc2ccc(N3CCCC(C(=O)Nc4ccc(F)cc4)C3)nn2)cc1 (stereo unspecified)	none (no result: Mito fusion act, aSyn rescue)
